# Where “and” joins values, the source holds several entries; their conditions need not be identical. Equal entries are not always repeated. This is part of a sample that, as a whole, favours compounds with a hit. Of some 83,000 tested, about 20% had one in any assay.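 Compound tested at a single concentration for 48 hours in 96-well plates; a percent growth value below 10 was scored as active.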 Calls of active or inactive are those of the source.
# Legend:
# Assay in all cases: NCI-60 one-dose screen, 48 h (100 = growth as untreated, 0 = no growth, -100 = all killed)
# Details in all cases: 10 µM unless noted
# NCI-H23 lung = system: NCI-H23 lung
# NCI-H226 lung = system: NCI-H226 lung
# NCI-H322M lung = system: NCI-H322M lung
# HOP-62 NSCLC = system: HOP-62 NSCLC
# NCI-H460 lung = system: NCI-H460 lung
# HOP-92 NSCLC = system: HOP-92 NSCLC
# NCI-H522 lung = system: NCI-H522 lung
# A549/ATCC NSCLC = system: A549/ATCC NSCLC
# 786-0 renal = system: 786-0 renal
# COLO 205 colon = system: COLO 205 colon
Compound,growth (NCI-H23 lung),growth (NCI-H226 lung),growth (NCI-H322M lung),growth (HOP-62 NSCLC),growth (NCI-H460 lung),growth (HOP-92 NSCLC),growth (NCI-H522 lung),growth (A549/ATCC NSCLC),growth (786-0 renal),growth (COLO 205 colon)
C[C@]12CCc3sc(Nc4ccc(OC(F)(F)F)cc4)nc3C1=CC[C@@H]1[C@@H]2CC[C@]2(C)C(=O)CC[C@@H]12,75.5% (inactive),74.9% (inactive),77.3% (inactive),80% (inactive),53.3% (inactive),75% (inactive),89.1% (inactive),67% (inactive),30.5% (inactive),67.9% (inactive)
O=P(O)(Nc1ccccc1)Nc1ccccc1,91.1% (inactive),102% (inactive),90.6% (inactive),83.3% (inactive),99.2% (inactive),89.1% (inactive),85.6% (inactive),91% (inactive),93.7% (inactive),115% (inactive)
CCOC(=O)P(=O)(OCC)OCC,112% (inactive),106% (inactive),82.6% (inactive),109% (inactive),116% (inactive),94.9% (inactive),85.7% (inactive),101% (inactive),113% (inactive),112% (inactive)
O=Cc1cn(Cc2ccccc2)c2ccccc12,80.1% (inactive),28.2% (inactive),86% (inactive),65.8% (inactive),20.9% (inactive),74.4% (inactive),121% (inactive),76.6% (inactive),87.6% (inactive),15.4% (inactive)
CC(C)COC(=O)Cc1ccccc1,106% (inactive),99.4% (inactive),104% (inactive),101% (inactive),109% (inactive),95.1% (inactive),99% (inactive),105% (inactive),104% (inactive),106% (inactive)
CC[PH+](CC)CC.O=COC1OC([S-])C(OC=O)C(OC=O)C1OC=O.[Au+] (stereo not given),-57.3% (active),-66.7% (active),-95.9% (active),-83.1% (active),-59% (active),-86.8% (active),-75% (active),-76.6% (active),-83.4% (active),-84.9% (active)
CC1(C)S[C@H]2CC[C@H]3OC(=O)[C@@H]1N23,94.7% (inactive),98.1% (inactive),98.7% (inactive),104% (inactive),110% (inactive),77.9% (inactive),88.9% (inactive),96.6% (inactive),106% (inactive),137% (inactive)
CCCCS(=O)(=O)Cl,108% (inactive),100% (inactive),111% (inactive),122% (inactive),106% (inactive),97.4% (inactive),99.8% (inactive),109% (inactive),103% (inactive),109% (inactive)
COc1ccc(CN)cc1OC,101% (inactive) and 104% (inactive),113% (inactive) and 105% (inactive),135% (inactive) and 96.9% (inactive),107% (inactive) and 101% (inactive),124% (inactive) and 102% (inactive),108% (inactive),107% (inactive) and 98.5% (inactive),108% (inactive) and 102% (inactive),105% (inactive) and 101% (inactive),122% (inactive) and 109% (inactive)
Nc1c(Cl)c(Cl)nc(C(=O)O)c1Cl,104% (inactive),102% (inactive),80.8% (inactive),86.9% (inactive),102% (inactive),106% (inactive),98.6% (inactive),108% (inactive),103% (inactive),117% (inactive)
C/C(=C\c1ccn(-c2ccc(N)cc2F)n1)[C@@H]1C[C@@H]2O[C@]2(C)CCC[C@H](C)[C@H](O)[C@@H](C)C(=O)C(C)(C)[C@@H](O)CC(=O)O1,25.2% (inactive),35.6% (inactive),15.5% (inactive),36.4% (inactive),11% (inactive),49% (inactive),10.2% (inactive),22.5% (inactive),18.1% (inactive),-5.18% (active)
O=C1NC(=O)C(=C/C=C/c2ccccc2)C(=O)N1,-49% (active),62.7% (inactive),97% (inactive),48.2% (inactive),33.1% (inactive),92.8% (inactive),6.24% (active),80.2% (inactive),-25.4% (active),-47.1% (active)
NC(N)=NC(N)=Nc1ccc(Cl)cc1,103% (inactive),98.5% (inactive),109% (inactive),112% (inactive),106% (inactive),89.7% (inactive),93.6% (inactive),111% (inactive),115% (inactive),112% (inactive)
N#CCN(CC#N)[N+](=O)[O-],109% (inactive),97.9% (inactive),110% (inactive),102% (inactive),104% (inactive),84.9% (inactive),94.4% (inactive),106% (inactive),103% (inactive),110% (inactive)
CC[C@H](CC[C@@H](C)[C@H]1CC[C@H]2[C@@H]3CC[C@H]4C[C@]5(CC[C@]4(C)[C@H]3CC[C@]12C)OO[C@](C)(C(F)(F)F)O5)C(C)C,92.3% (inactive),89.7% (inactive),91.5% (inactive),81.7% (inactive),95.1% (inactive),87.4% (inactive),92.8% (inactive),95.3% (inactive),97% (inactive),96.4% (inactive)
O=CC1(c2ccccc2)CCN(Cc2ccccc2)CC1,101% (inactive),98.2% (inactive),105% (inactive),112% (inactive),110% (inactive),97.3% (inactive),105% (inactive),95.4% (inactive),108% (inactive),109% (inactive)
COc1ccc(N(CC(=O)NCCC[Te]c2ccccc2)C(=O)c2ccccc2)cc1,0.588% (active),52.7% (inactive),4.82% (active),15.8% (inactive),-1.52% (active),-9.19% (active),-9.72% (active),2.78% (active),75.3% (inactive),89.2% (inactive)
CCC(=O)C(CC(C)[N+](C)(C)C)(c1ccccc1)c1ccccc1 (stereo not given),91.7% (inactive),87.8% (inactive),103% (inactive),91.6% (inactive),106% (inactive),103% (inactive),86.1% (inactive),95.8% (inactive),92.9% (inactive),85.8% (inactive)
CC1=C([Te]c2ccccc2)C(=O)c2ccccc2C1=O,-33.9% (active),-52.1% (active),-22.8% (active),-49.5% (active),-57.7% (active),-53.8% (active),-15.3% (active),-66.1% (active),-46.2% (active),-83.6% (active)
Oc1ccccc1C=NCCN=Cc1ccccc1O.[Fe],86.1% (inactive),85% (inactive),111% (inactive),74.9% (inactive),59.7% (inactive),98.7% (inactive),47.5% (inactive),61.6% (inactive),102% (inactive),108% (inactive)
CC1=C(C)C(=O)O[C@@H]([C@](C)(O)[C@]2(O)CC[C@@]3(O)[C@@H]4C[C@H]5O[C@]56CC=CC(=O)[C@]6(C)[C@H]4CC[C@]23C)C1,-22% (active),-45.2% (active),-15.5% (active),2.69% (active),5.64% (active),15.7% (inactive),-59.5% (active),7.89% (active),-30.7% (active),-83.1% (active)
CCCCCCCCCCCCCCCC[N+](C)(C)C,-83.6% (active) and 20.7% (inactive),-54.8% (active) and 46.7% (inactive),-70% (active) and 60.7% (inactive),-76.6% (active) and -23.9% (active),-84% (active) and 0.102% (active),-45.3% (active) and -18.4% (active),-57.9% (active) and -39.7% (active),29.4% (inactive),-83.5% (active) and 4.56% (active),-74% (active) and -89.8% (active)
C[N+]1(C)CCCC1c1cccnc1 (stereo not given),101% (inactive),98.3% (inactive),104% (inactive),101% (inactive),108% (inactive),88.9% (inactive),102% (inactive),95.9% (inactive),91% (inactive),109% (inactive)
N#CC(NC(=O)CCl)=C(Cl)Cl,28.5% (inactive),70.8% (inactive),78.6% (inactive),73.2% (inactive),50.7% (inactive),-71.5% (active),-84.4% (active),66.8% (inactive),-72.2% (active),-90.4% (active)
CCC(=O)C(CC(C)N1CCCCCC1)(c1ccccc1)c1ccccc1 (stereo not given),91.6% (inactive),92.6% (inactive),84.7% (inactive),85.6% (inactive),103% (inactive),65.9% (inactive),83% (inactive),87.8% (inactive),87.4% (inactive),93% (inactive)
O=C(CBr)OCCOC(=O)CBr,84.7% (inactive),109% (inactive),97.7% (inactive),109% (inactive),95% (inactive),114% (inactive),-74.6% (active),92.8% (inactive),24.4% (inactive),104% (inactive)
C[C@]12CCc3sc(Nc4ccc(F)cc4)nc3C1=CC[C@@H]1[C@@H]2CC[C@]2(C)C(=O)CC[C@@H]12,72.8% (inactive),86.7% (inactive),82.1% (inactive),82% (inactive),69.9% (inactive),96.8% (inactive),62% (inactive),79.5% (inactive),5.28% (active),86% (inactive)
COc1ccc(O)c2c(=O)c3c(OC)cc4c(c3oc12)[C@@H]1C=CO[C@@H]1O4,6.73% (active),36.8% (inactive),42.4% (inactive),36.6% (inactive),8.73% (active),70.5% (inactive),41.9% (inactive),50% (inactive),74.6% (inactive),36.1% (inactive)
O=C(Cc1ccccc1)NC(O)C(Cl)(Cl)Cl (stereo not given),102% (inactive),97.2% (inactive),122% (inactive),110% (inactive),120% (inactive),123% (inactive),105% (inactive),96.3% (inactive),94.7% (inactive),118% (inactive)

# From PubChem BioAssay (NCI)
